This is an account of results in PubChem BioAssay AID1240 (Sanford-Burnham Center for Chemical Genomics, 2008).

Hit rate of the full screen: of about 50,000 compounds, about 800 (1.6%) showed an effect of 50% or more. What follows is part of a selection rich in strong results, with near analogues and random picks from the rest.

Sequence of Bcl-2-like protein 10 (Homo sapiens) (Q9HD36 whole entry, looked up): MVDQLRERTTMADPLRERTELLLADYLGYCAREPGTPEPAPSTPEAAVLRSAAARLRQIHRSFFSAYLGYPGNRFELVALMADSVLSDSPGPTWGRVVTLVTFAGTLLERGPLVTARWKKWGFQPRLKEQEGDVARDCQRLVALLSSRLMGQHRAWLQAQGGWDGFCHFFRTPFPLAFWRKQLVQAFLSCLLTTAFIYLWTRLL

The experiment addresses Bcl-2-like protein 10 (Homo sapiens) (UniProt Q9HD36). In words: Phenotype converters, Bcl-B/TR3 peptide binding displacement, primary biochemical FP (AID 1240).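 Also: 0% = Bcl-B with tracer peptide and DMSO and 100% = tracer peptide lacking Bcl-B.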 The following applies: GST-Bcl-B / FITC-TR3 peptide fluorescence polarization; stronger effect = higher value; compound at 3.75 mg/L. In general terms: Polarisation of emitted light reports the rotation of a fluorescent probe.
As to `CN(C)c1ccc(/C=C/C(=O)c2ccc3c(c2)OCCO3)cc1`, the displacement is -18.8%.

Consider `CCN(CC)C(=O)Cc1ccc2c3c(cccc13)CC2`, for which the displacement was 12.7%.

For `Cc1ccc2nc(-c3ccc(O)cc3)sc2c1`, the displacement turned out to be 12.7%.

In the case of `Cc1ccc(/C=C2\SC(=Nc3ccc(F)cc3)NC2=O)o1`, the displacement stood at 101%.

With `O=C(O)/C=C/c1cccc(NS(=O)(=O)c2cccs2)c1`, the displacement amounted to -13%.

For the molecule `COc1ccc(C(=O)Nc2ccccc2C(=O)NCCCn2ccnc2)cc1`, the displacement was 11.9%.

Take `CC(C)CC(NC(=O)c1ccccc1)C(=O)OCC(=O)N1c2ccccc2Sc2ccccc21` (stereo not given): the displacement worked out at 9.1%.

Turning to `O=C1/C(=C/c2ccc(Br)o2)SC(=S)N1c1cccc(C(F)(F)F)c1`, the displacement was determined as 21.6%.

Turning to `COC(=O)c1c(NC(=O)c2ccco2)sc2c1CCC(C)C2` (stereo not given), the displacement was determined as 0.1%.

In the case of `Cc1ccc(-c2ccccc2)n1-c1ccc(Cl)c(C(=O)O)c1`, the displacement is -41.6%.

For `Cc1[nH]c2ccccc2c1/C=C(/C#N)C(=O)Nc1cccc(Br)c1`, the displacement is -17.5%.

Take `CC(=O)c1cc(F)c(N2CCN(C(=O)c3cccs3)CC2)cc1C`: the displacement was found to be 80%.

Turning to `COc1ccc(NC(=O)CN2C(=O)/C(=C/c3cccc(Br)c3)SC2=S)cc1`, the displacement is 11.6%.

Regarding `COc1ccc(N2C(=O)NC(=O)/C(=C/c3ccc(-c4ccc([N+](=O)[O-])cc4Cl)o3)C2=O)cc1`, the displacement is 20.3%.

For `Cc1ccsc1/C=C(/C#N)c1nc(-c2ccc(-c3ccccc3)cc2)cs1`, the displacement is 3.1%.

In the case of `C/C(=N\N1CCN(c2ccccc2)CC1)c1ccc(F)cc1`, the displacement turned out to be -8.7%.

Take `COc1ccc(S(=O)(=O)N(CC(=O)Nc2ccc(C)c(C)c2)c2ccc(C)cc2)cc1OC`: the displacement stood at 17.2%.

Turning to `O=C1NC(=S)N/C1=C/c1ccc(-c2cccc(Br)c2)o1`, the displacement worked out at 15.5%.

For the molecule `O=C1NC(=S)S/C1=C/c1cn(CCOc2ccc(Br)cc2)c2ccccc12`, the displacement came to 68.9%.

For `CCN1CCc2c(sc(NC(=O)Nc3ccc(Cl)c(Cl)c3)c2C(N)=O)C1`, the displacement came out at 111%.

`O=C(Nc1ccc(S(=O)(=O)N2CCc3ccccc32)cc1)c1ccc(-c2ccccc2)cc1`: the displacement came to 89.5%.

Take `C=CCN1C(=O)/C(=C\c2ccc(OCc3ccccc3Cl)cc2)SC1=S`: the displacement was determined as 95.7%.

Take `O=C(Nc1ccc2nn(-c3ccc(Cl)cc3)nc2c1)c1ccccc1`: the displacement was -1.9%.

For the molecule `COC(=O)c1ccc(C(=O)OC)c(NC(=O)/C=C/c2ccccc2)c1`, the displacement was 8.7%.

With `O=C(Nc1ccc(NC(=O)c2ccc([N+](=O)[O-])cc2Cl)cc1Cl)c1ccco1`, the displacement was -2%.

Turning to `COc1ccc(Cl)cc1/C=C1/C(=O)NN(c2cccc(Br)c2)C1=O`, the displacement turned out to be -1.3%.

Turning to `O=C1OC(c2ccccc2)=C/C1=C/c1ccc2c(c1)OCO2`, the displacement was -0.2%.

`O=C(NC(=S)Nc1ccc(-c2nc3ncccc3o2)cc1)c1ccco1`: the displacement was 112%.

For the molecule `CC(=O)Nc1cccc(NS(=O)(=O)c2ccccc2)c1`, the displacement was 9.1%.

With `COc1ccc(-c2nnc(-c3cccc([N+](=O)[O-])c3)o2)cc1`, the displacement is 5.8%.

Turning to `CCOC(=O)C1=C(N)Oc2ccc3ccccc3c2C1c1ccc(Cl)cc1` (stereo not given), the displacement is -10.4%.

On to `Cc1ccc(-c2nc3cc(NC(=O)COc4ccccc4C)ccc3o2)cc1`, for which the displacement was -6.6%.

In the case of `CCOc1ccc(N2C(=O)S/C(=C\c3ccco3)C2=O)cc1`, the displacement came to 92.2%.

Consider `Cc1cccc(OCCn2cc(/C=C3/SC(=S)N(C)C3=O)c3ccccc32)c1`, for which the displacement was 15.1%.

As to `COc1ccc(Cl)cc1N(CC(=O)NCC(C)C)S(=O)(=O)c1ccc(C)c([N+](=O)[O-])c1`, the displacement is 16.7%.

For the molecule `COc1ccc(C)cc1NC(=O)COc1ccc(Br)cc1C`, the displacement is 7.7%.

Regarding `N#CC(C#N)=C/C(=C/C(C#N)C#N)c1ccccc1`, the displacement was 109%.

`COc1ccc(NC(=O)c2cnccn2)cc1`: the displacement stood at 105%.

As to `CCN1C(=O)c2cccc3c(NC(=O)c4ccc(S(=O)(=O)N5CCOCC5)cc4)ccc1c23`, the displacement was 8.7%.

`COc1ccccc1OCCOc1ccc(/C=C2/C(=O)NC(=O)N(c3ccccc3C)C2=O)cc1OC`: the displacement was determined as 76.2%.

With `COc1ccc(N(CC(=O)NC(C)c2ccccc2)S(=O)(=O)c2ccc(C)cc2)c(OC)c1` (stereo not given), the displacement was 2.3%.

As to `CC(=O)N/N=C/c1cc(C)n(-c2ccc(Cl)cc2Cl)c1C`, the displacement was -7.1%.

Take `O=C(COc1ccc([N+](=O)[O-])cc1)Nc1ccc2nn(-c3ccc(F)cc3)nc2c1`: the displacement was found to be 9%.

In the case of `COc1ccccc1OCCn1cc(/C=C2/C(=O)NC(=O)N(c3ccccc3)C2=O)c2ccccc21`, the displacement worked out at 1.6%.

For the molecule `COc1ccc(CCN=Cc2c(C(F)(F)F)[nH]n(-c3nc4ccccc4s3)c2=O)cc1OC`, the displacement came out at 69.9%.

Take `CCc1ccc(-c2csc(-c3cc4cccc(OC)c4oc3=O)n2)cc1`: the displacement was -23.6%.

With `Cc1cc2nc(-c3cc(NC(=O)COc4ccc([N+](=O)[O-])cc4)ccc3O)oc2cc1C`, the displacement is 0.2%.

With `O=C(Nc1ccc(Cl)cc1)Nc1ccc([N+](=O)[O-])cc1Br`, the displacement is 3.9%.

With `O=C(N/N=C/c1cccnc1)c1ccco1`, the displacement was 18.4%.

For the molecule `CN(C(=O)c1cccs1)c1ccccc1C(=O)O`, the displacement is -1.3%.

Turning to `Cc1ccccc1-n1c(C)cc(/C=N/NC(=O)CN2CCOCC2)c1C`, the displacement was -22.2%.

Consider `COc1cc(/C=N/N2C(=O)c3ccccc3C2=O)c([N+](=O)[O-])cc1OC`, for which the displacement was found to be -1.8%.

For the molecule `O=C(c1ccc(Cl)cc1)N1CCC(Cc2ccccc2)CC1`, the displacement is 16.4%.

For `COc1ccc(C(CC(=O)c2ccc(C)cc2)Nc2ccc(I)cc2)cc1OC` (stereo not given), the displacement is -7%.

Consider `CCc1c(C)sc(NC(=O)c2cccs2)c1C(=O)OC`, for which the displacement was found to be 3.3%.

For `COc1ccc(-c2cc(=O)oc3cc(OC(C)=O)ccc23)cc1`, the displacement was found to be -5.1%.

On to `COc1cc(N=Cc2c(O)n(-c3ccc(Cl)cc3)c(=O)[nH]c2=O)cc(OC)c1`, for which the displacement worked out at 70.5%.

As to `CCOC(=O)c1cc2n(c1N(C(C)=O)C(C)=O)-c1ccccc1C2=O`, the displacement was -4.9%.

Regarding `CNc1c(Cl)c(Cl)c(Cl)c2c1C(=O)c1ccccc1C2=O`, the displacement was 11.2%.

Consider `O=c1c2c(nc3cc(-c4ccco4)[nH]n13)CCS2`, for which the displacement came to 78.9%.

Regarding `O=S(=O)(c1ccc(C=Nc2ccc(Br)cc2)cc1)c1ccc(C=Nc2ccc(Br)cc2)cc1`, the displacement is -8.7%.

For `O=C1OC(c2ccccc2F)=N/C1=C\c1ccccc1[N+](=O)[O-]`, the displacement was 4.1%.

For `Cc1cc(C)c2oc(-c3ccc(NC(=O)c4cccc([N+](=O)[O-])c4C)cc3)nc2c1`, the displacement amounted to -3.8%.

As to `COc1ccc(Cl)cc1/C=C(/C#N)C(=O)Nc1cccc(Br)c1`, the displacement is 14.8%.

On to `O=C1NC(=Nc2ccc(Cl)cc2)SC1Cc1cccc([N+](=O)[O-])c1` (stereo not given), for which the displacement was -4.7%.

For `COc1cc(C2C3=C(CC(C)(C)CC3=O)OC3=C2C(=O)CC(C)(C)C3)cc(OC)c1OC(C)=O`, the displacement was -1.3%.

`O=C(/C=C/c1ccc(-c2ccccc2[N+](=O)[O-])o1)c1cc2ccccc2o1`: the displacement was found to be 44.1%.

Consider `O=C1c2ccccc2C(=O)c2c1cccc2S(=O)(=O)Nc1ccc(Cl)cc1`, for which the displacement was found to be 9.5%.

Turning to `CN(C)CCCNC(=O)c1ccc(N(C)S(=O)(=O)c2ccccc2)cc1`, the displacement was -13.4%.

Regarding `O=c1oc2cc([N+](=O)[O-])ccc2nc1/C=C(\O)c1ccc(Br)cc1`, the displacement was 18.6%.
